NPC1 prom act = qHTS Assay for NPC1 Promoter Activators; hit rate 2.4% among 320,000; Huh7 NPC1 promoter luciferase reporter, 24 h; Potency, µM (titrated, usually from 9.22 µM), without a hit: at the top dose activation, hits mostly activators; AID 485313, 2010; note: % of control where 0% means no effect; nearly all actives have a fitted effect of over 60% in size
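Compounds in DMSO were transferred onto Huh7 NPC1-luciferase reporter cells pre-incubated 2 h; after 24 h at 37 °C, Amplite reagent was dispensed and luminescence recorded 10 min later.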
FLuc counter = qHTS profiling assay for firefly luciferase inhibitor/activator using purifed enzyme and Km concentrations of substrates (counterscreen for miR-21 project); Potency, µM (series often up to 57.5 µM), inactives show top-dose activity change, negative = inhibition, hits mostly inhibitors; hit rate 6.9% among 360,000; purified FLuc, Km substrates, luminescence inhibition;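 note: plate controls were vehicle for no effect and reference inhibitor for full effect; nearly all actives have a fitted effect of over 55% in size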
Target sequence (P08659 whole entry, looked up): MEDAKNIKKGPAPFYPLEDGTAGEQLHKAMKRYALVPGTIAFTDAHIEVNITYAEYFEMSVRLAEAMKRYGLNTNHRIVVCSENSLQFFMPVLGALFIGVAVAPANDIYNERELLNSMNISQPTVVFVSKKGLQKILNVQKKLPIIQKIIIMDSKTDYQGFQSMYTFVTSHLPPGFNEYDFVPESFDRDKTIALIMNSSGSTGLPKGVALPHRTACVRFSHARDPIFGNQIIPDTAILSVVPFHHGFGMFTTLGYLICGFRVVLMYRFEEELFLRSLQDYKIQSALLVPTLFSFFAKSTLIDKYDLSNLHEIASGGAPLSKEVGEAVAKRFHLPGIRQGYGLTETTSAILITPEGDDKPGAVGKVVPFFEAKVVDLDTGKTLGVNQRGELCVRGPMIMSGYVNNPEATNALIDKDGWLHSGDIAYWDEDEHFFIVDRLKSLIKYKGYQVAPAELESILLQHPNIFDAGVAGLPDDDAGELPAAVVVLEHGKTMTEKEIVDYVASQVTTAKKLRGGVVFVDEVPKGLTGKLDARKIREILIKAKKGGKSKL
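Purified P. pyralis luciferase (10nM final) with 10uM D-luciferin and 10uM ATP (Km levels) in 50mM Tris acetate pH 7.5, 10mM Mg acetate, 0.01% Tween-20, 0.05% BSA; qHTS 6-point titration, ~60 µM downward; luminescence read.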
SMN2 splice enh = qHTS Assay for Enhancers of SMN2 Splice Variant Expression; HEK293 SMN2-luciferase splicing reporter, luminescence, 30-36 h; Potency, µM (highest dose often 46.1 µM), without a hit: top-dose activity change, positive = activation, usual class: activators; hit rate 2.8% among 210,000; AID 1458, 2008; note: % of control where 0% means no effect; nearly all actives have a fitted effect of over 55% in size
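HEK293 cells carry an SMN2 […]–luciferase reporter in which exon 7 inclusion puts luciferase in frame. Cells were plated 10-12 h before compound addition, then incubated 30-36 h at 37C. ONE-Glo luminescence was read; sodium butyrate at 4.5 mM final served as control.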
ELG1 genotox = qHTS screen for small molecules that induce genotoxicity in human embryonic kidney (HEK293T) cells expressing luciferase-tagged ELG1; hit rate 1.3% among 330,000; AID 504466, 2011; HEK293T ELG1-luciferase reporter, luminescence, 16 h; Potency, µM (titrated, usually from 46 µM), for the others: at the top dose activity change, positive = activation, most hits filed as activators; note: % of control where 0% means no effect; nearly all actives have a fitted effect of over 60% in size
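DMSO vehicle served as control against compound-treated ELG1-luciferase HEK293T cells; exposure lasted 16 hr at 37 °C and 5% CO2, followed by ONE-Glo luminescence detection after 30 min.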
Rab9 prom act = qHTS Assay for Rab9 Promoter Activators; Huh7 Rab9 promoter-luciferase reporter, luminescence, 24 h; Potency, µM (highest dose often 9.22 µM), for the others: at the top dose activation, negative = inhibition, hits mostly activators; hit rate 2.8% among 320,000; AID 485297, 2010; note: % of control where 0% means no effect; nearly all actives have a fitted effect of over 60% in size
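Rab9 promoter-driven luciferase in stably transfected Huh7 cells; 1500 cells/well rested 2 h, exposed to compound in DMSO for 24 h at 37 °C, 5% CO2. Luminescence read 10 min after adding luciferase reagent at ambient temperature.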
ELG1 repair inh = qHTS screen for small molecules that inhibit ELG1-dependent DNA repair in human embryonic kidney (HEK293T) cells expressing luciferase-tagged ELG1 | HEK293T ELG1-luciferase reporter, luminescence, 16 h; DNA damage induced by 5-fluorouridine | Potency, µM (doses to about 46.1 µM), without a hit: at the highest dose activity change, negative = inhibition, hits mostly inhibitors | hit rate 2.3% among 330,000; note: % is set by controls: 0 for no effect and ±100 for the full control effect; nearly all actives have a fitted effect of over 55% in size
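Overnight (16 hr) co-exposure of 2,000 cells/well to 5-fluorouridine and compound at 37 °C preceded detection. Luciferase was quantified via ONE-Glo luminescence; loss of signal denotes inhibition.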
* = called active by the depositor; ? = inconclusive; . = no result given; [ ] = dose if it differs, or a comment. This is a sample that favours compounds with a hit; in the whole collection about 9.4% have one here. Calls come from the whole dose curve; as a rule, active = well fitted curve in the direction sought with a large enough effect; inconclusive = small, poorly fitted or top-dose-only effect, or another doubt; inactive = no such curve, though single readings can be large; an effect the other way counts as inactive or inconclusive. Potency is the fitted concentration of half-maximal effect.

SMILES | NPC1 prom act | FLuc counter | SMN2 splice enh | ELG1 genotox | Rab9 prom act | ELG1 repair inh
Cc1nc(N)nc(N/N=C/c2c(F)cccc2Cl)n1 | 7.4% | ? | . | 8.0% | -2.5% | ?
CCOC(=O)/C=C/C(=O)Nc1ccc(-c2nnc3n2CCCCC3)cc1 | 2.2% | -0.3% | . | 0.8% | 1.3%[1.84 µM] | -0.2%
CCOC(=O)C1CCN(c2nc3c(S(=O)(=O)c4ccccc4)nnn3c3ccc(Cl)cc23)CC1 | . | -2.7% | 3.1% | . | . | .
CCS(=O)(=O)c1nnnn1-c1ccccc1S(C)(=O)=O | -10.8% | 8.7% | ? | 0.8% | -11.5% | 14.6µM*
CCC(Sc1nc2ccccc2c2nc(CCn3c(C)nc4ccccc43)nn12)C(=O)Nc1ccc(F)cc1 (centres undefined) | . | -0.1% | . | . | . | .
Cc1noc(C)c1C(=O)OCC(=O)c1ccc[nH]1 | 1.1% | 2.4% | -7.7% | -4.8% | -10.7% | -0.3%
CC(=O)NC(CC(=O)Nc1ccc(S(=O)(=O)NC2=NCCCCC2)cc1)c1ccccc1 (centres undefined) | 0.8% | 2.5% | . | -0.1% | 2.0% | 18.4%
O=C(O)CCSCc1ccccc1 | . | . | -1.2%[9.22 µM] | . | . | .
O=C(N/N=C/c1ccc2cccc(OCc3ccccc3)c2n1)c1ccc(Br)cc1 | -2.0% | 2.69µM* | -12.0% | 0.4% | -7.2% | 16.4µM*
CCCn1c2ccccc2c2cnn(CC(=O)N3CCC(C)CC3)c(=O)c21 | . | 2.1% | . | . | . | .
CCCSc1ncc(Cl)c(C(=O)Nc2nc3ccc(C)cc3s2)n1 | . | 1.5% | 2.7% | . | . | .
Cc1ccc(S(=O)(=O)Nc2cccc(-c3ccc4nnc(C)n4n3)c2)s1 | -12.1% | 2.4% | 12.6µM* | 20.6µM* | 0.9% | ?
CSc1ccc(/C=C/c2ccc3cccc(O)c3n2)cc1 | 3.16µM* | 2.39µM* | 12.6µM* | ? | 1.26µM* | ?
COc1ccc2cc3cc(C(=O)NCCc4ccc(OC)c(OC)c4)oc3nc2c1 | -3.4% | -1.5% | -32.1% | -7.3% | 2.8% | 5.17µM*
CCc1cc2c(cc3c(=O)n(CC(=O)N4CCCCC4)nc(CC)n32)s1 | . | -2.1% | 3.3% | . | . | .
CCOCCCNC(=O)c1ccc(OC(C)=O)cc1 | 5.1% | 0.2% | 17.8% | 4.1% | -1.7% | 3.8%
COc1nc(N)nc(NC23CC4CC(CC(C4)C2)C3)n1 | 7.1% | 5.36µM* | 27.6% | ? | 4.6% | ?
COC(=O)COc1ccc2c(=O)c(-c3ccccc3OC)coc2c1 | -8.7% | -5.2% | 8.4% | 1.0% | -2.3% | -3.3%
Cc1nc(S(=O)(=O)N2CCN(c3cccc(Cl)c3)CC2)cn1C | . | -1.3% | . | . | . | .
CC1CCN(C(=S)Nc2ccc(SC(F)F)cc2)CC1 | ? | 1.07µM* | 22.4µM* | 9.1% | 27.1% | ?
CC(=O)c1c(C)[nH]c(C(=O)Nc2cc(C)cc(C)c2)c1C | -2.2% | ? | -10.9% | ? | 6.7% | ?
CCCCCCCN[C@H]1CCC[C@@H]1CCCCCCC(=O)O | . | . | 28.0% | . | . | .
CCOC(=O)C1CCN(C(=O)/C=C/c2ccc3c(c2)OCO3)CC1 | 0.447µM* | 15.1µM* | . | ? | 0.794µM* | ?
Oc1ccc(Cl)cc1C=Nc1cnc2ccccc2c1 | . | . | -1.4%[9.22 µM] | . | . | .
CCOc1ccc(OCc2ccc(C(=O)NN=Cc3ccc[nH]3)cc2)cc1 | . | . | . | 16.8% | . | ?
SMILES | NPC1 prom act | FLuc counter | SMN2 splice enh | ELG1 genotox | Rab9 prom act | ELG1 repair inh
CCC(=O)N(c1nnc(SCC(=O)c2ccc[nH]2)s1)C1CC1 | . | . | . | 8.3% | . | ?
COc1cc(/C=C/C(=O)OCC(=O)N2c3ccccc3NC(=O)C2(C)C)cc(OC)c1OC | 0.2% | -1.9% | . | -0.1% | -5.2% | 10.3µM*
CN(Cc1cc(-c2ccccc2)on1)C(=O)c1cc(COc2c(F)cccc2F)on1 | 23.7% | 23.9µM* | . | 16.2% | 2.51µM* | ?
CCOC(=O)Cc1ccc(NC(=O)N2CC(C)Oc3ccc(Cl)cc32)cc1 (centres undefined) | . | -0.2% | . | . | . | .
CC1(C)CC(=O)C(N=Nc2cccc([N+](=O)[O-])c2)=C(O)C1 | 0.1% | 10.7µM* | . | 18.3µM* | 19.8% | ?
Cc1cccc(NC(=O)Cn2c(=O)n(CCCS(=O)(=O)C3CCCCC3)c(=O)c3ccccc32)c1 | . | -5.9% | 0.5% | . | . | .
Cc1ccc(COc2ccc(Br)cc2/C=N/O)cc1 | ? | 13.5µM* | 10.2% | ? | ? | ?
CC(=O)Nc1ccc(/C=C2\Sc3ccccc3C2=O)cc1 | -6.4% | 0.379µM* | . | ? | 12.8% | 17.5%
O=C(Nc1ccc(F)cc1F)c1cc(-c2ccco2)on1 | -7.8% | 4.26µM* | -17.2% | ? | 7.0% | ?
O=C(Nc1cccc(NC(=O)c2ccc(Br)o2)c1)c1ccccc1 | 12.8% | ? | ? | -5.3% | -2.2% | -17.0%
COc1ccccc1CNC(=O)c1ccc(CSc2nc3ccncc3n2Cc2cccc(F)c2)cc1 | . | 4.7% | 1.5% | . | . | .
O=C(Nc1cccc(S(=O)(=O)N2CCOCC2)c1)c1cc2c(s1)CCC2 | 8.6% | 15.1µM* | -27.3% | -6.5% | 6.9% | ?
CC(=O)Oc1ccc(/C=N/NC(=O)c2ccc(N(C)S(=O)(=O)c3ccccc3)cc2)cc1 | -3.3% | 15.1µM* | . | -5.0% | -2.3% | -1.5%
Cc1cc(C(=O)Cn2cc(C(F)(F)F)ccc2=O)c(C)n1CC1CCCO1 (centres undefined) | 0.8% | 0.9% | . | 3.8% | -0.7% | ?
CC(=O)Nc1nnc(COc2ccc(Cl)cc2)s1 | 3.16µM* | 15.1µM* | 11.2µM* | 14.6µM* | 3.55µM* | ?
CCOc1nc(Nc2ccc(F)cc2)nc(N2CCN(c3ccc(OC)cc3)CC2)n1 | -1.6% | 5.5% | -26.1% | 0.4% | -2.2% | ?
CC1CCN(Cc2c(C(=O)N/N=C/c3cc(Br)ccc3O)nnn2-c2nonc2N)CC1 | -12.4% | 2.5% | . | 0.3% | -32.4% | 2.59µM*
COC(=O)c1ccc(OCC(=O)c2ccc(C)c(C)c2)cc1 | 25.9% | ? | 18.6% | 3.2% | 21.6% | ?
COc1cccc2sc(Nc3nc(-c4ccncc4)cs3)nc12 | -29.5% | -15.4% | -5.3% | 6.1% | -7.4% | ?
O=C(c1nc2ccc([N+](=O)[O-])cc2[nH]c1=O)[C@@H](O)c1ccc2c(c1)OCO2 | . | . | 14.4%[9.22 µM] | . | . | .
